According to the supplement of paper PMC8975748:
Where a name gives a salt, the structure may show the parent alone.

Each compound was assayed on Saccharomyces cerevisiae BY4741 SeMeCo community (assay: z-score of prototroph abundance vs DMSO median; higher = larger share of this subpopulation than in DMSO controls). Conditions: 10 µM; 24 h; SM minimal medium; subpopulation (auxotrophy): Prototroph.
Protocol: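 Fluorescent four-plasmid SeMeCo (self-establishing metabolically cooperating S. cerevisiae BY4741 community; plasmids pH-mRuby2, pL-mWasabi, pU-eCFP, pM-TagRFP657) was grown 24 h in minimal SM medium with each Selleck FDA-approved drug at 10 µM in 384-well plates. Cells were fixed and imaged by high-content confocal microscopy. For each auxotrophic subpopulation (and the prototroph), a z-score gives the deviation from the DMSO vehicle-control population median.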

SMILES | z-score of prototroph abundance
CNC1CC(N)C(O)C(OC2OC(CO)C(O)C3OC4(OC(C(N)CO)C(O)C(O)C4O)OC23)C1O (centres undefined) [Hygromycin B] | 0.64
NC(=O)CN1CCCC1=O [Piracetam] | -1.9
COc1ccc(C=O)cc1 [p-Anisaldehyde] | 1.5
CN1[C@@H]2CC[C@H]1C[C@@H](OC(=O)C(CO)c1ccccc1)C2 (some centres undefined) [Atropine sulfate monohydrate] | 0.64
CN(C)C(=O)Oc1cccc([N+](C)(C)C)c1 [Neostigmine Bromide] | 0.27
O=C(O[C@H]1C[N+]2(CCCOc3ccccc3)CCC1CC2)C(O)(c1cccs1)c1cccs1 [Aclidinium Bromide] | -0.31
CC[C@H]1[C@@H]2C[C@H]3[C@@H]4N(C)c5ccccc5[C@]45C[C@@H]([C@@H]2[C@H]5O)N3[C@@H]1O [Ajmaline] | 0.22
Oc1cc(Cl)ccc1Oc1ccc(Cl)cc1Cl [Triclosan] | 2.53
C[C@@H]1O[C@@H](O[C@H]2C[C@@H](O)[C@]3(CO)[C@H]4[C@H](O)C[C@]5(C)[C@@H](C6=CC(=O)OC6)CC[C@]5(O)[C@@H]4CC[C@]3(O)C2)[C@H](O)[C@H](O)[C@H]1O [Ouabain] | 0.81
C#C[C@]1(O)C=C[C@H]2[C@@H]3CCC4=CC(=O)CC[C@@H]4[C@H]3CC[C@@]21CC [Gestodene] | 0.59
CN[C@@H]1[C@@H](O)[C@@H](O[C@@H]2[C@@H](O)[C@H](O[C@H]3O[C@H]([C@@H](C)O)[C@@H](O)[C@H](O)[C@H]3N)[C@@H](N)C[C@H]2N)OC[C@]1(C)O [Geneticin (G418 Sulfate)] | 0.1
CN1C(=O)COc2c(C(=O)NC3CN4CCC3CC4)cc(Cl)cc21 (centres undefined) [Azasetron HCl] | 0.42
CN(C)[C@@H]1C(=O)C(C(N)=O)=C(O)[C@@]2(O)C(=O)C3=C(O)c4c(O)ccc(Cl)c4[C@@](C)(O)[C@H]3C[C@@H]12 [Chlortetracycline HCl] | 0.13
N#Cc1nn(-c2c(Cl)cc(C(F)(F)F)cc2Cl)c(N)c1[S+]([O-])C(F)(F)F (centres undefined) [Fipronil] | 0.88
NCC(O)c1ccc(O)cc1 (racemic) [(+,-)-Octopamine HCl] | 0.28
CC(C)(O)C(Cl)(Cl)Cl [Chlorobutanol] | -0.27
CCOC(=O)Nc1ccc(NCc2ccc(F)cc2)cc1N [Retigabine 2HCl] | 0.05

SMILES | z-score of prototroph abundance
CCN(CC)CCOC(=O)C(O)(c1ccccc1)c1ccccc1 [Benactyzine hydrochloride] | -0.56
CN[C@@H]1[C@@H](O)[C@@H](O[C@@H]2[C@@H](O)[C@H](O[C@H]3O[C@H](CN)CC[C@H]3N)[C@@H](N)C[C@H]2N)OC[C@]1(C)O.CN[C@@H]1[C@@H](O)[C@@H](O[C@@H]2[C@@H](O)[C@H](O[C@H]3O[C@H]([C@@H](C)N)CC[C@H]3N)[C@@H](N)C[C@H]2N)OC[C@]1(C)O.CN[C@@H]1[C@@H](O)[C@@H](O[C@@H]2[C@@H](O)[C@H](O[C@H]3O[C@H]([C@@H](C)NC)CC[C@H]3N)[C@@H](N)C[C@H]2N)OC[C@]1(C)O [Gentamicin Sulfate] | 0.63
C[CH2][Hg][S]c1ccccc1C(=O)[O-].[Na+] [Thimerosal] | -17.3
C=CN1CCCC1=O.II [Povidone iodine] | -1.1
CN(C)[C@@H]1C(=O)C(C(N)=O)=C(O)[C@@]2(O)C(=O)C3=C(O)c4c(O)cccc4[C@@](C)(O)[C@H]3[C@H](O)[C@@H]12 [Oxytetracycline Dihydrate] | 0.77
COc1cc2c(cc1OC)C1CC(=O)C(CC(C)C)CN1CC2 (centres undefined) [Tetrabenazine (Xenazine)] | 0.02
CCOC(=O)Nc1ccc(NCc2ccc(F)cc2)cc1N [Retigabine] | 0.21
CC[C@H]1CN2CC[C@]3(C(=O)Nc4ccccc43)[C@@H]2C[C@@H]1/C(=C\OC)C(=O)OC [Rhynchophylline] | -0.9
C=CCN1C[C@H](C(=O)N(CCCN(C)C)C(=O)NCC)C[C@@H]2c3cccc4[nH]cc(c34)C[C@H]21 [Cabergoline] | -0.35
C[C@@H]1CC[C@H]2[C@@H](C)C(=O)O[C@@H]3O[C@@]4(C)CC[C@@H]1[C@]32OO4 [Artemisinin] | 1.7
Cn1cc(C2=C(c3cn(C4CCN(Cc5ccccn5)CC4)c4ccccc34)C(=O)NC2=O)c2ccccc21 | 0.73
CN(C)C(=O)Oc1ccc[n+](C)c1 [Pyridostigmine Bromide] | -0.27
CCN(C)C(=O)Oc1cccc([C@H](C)N(C)C)c1 [Rivastigmine Tartrate] | 0.28
CN1[C@@H]2C[C@@H](OC(=O)[C@H](CO)c3ccccc3)C[C@H]1[C@@H]1O[C@@H]12 [Scopolamine HBr trihydrate] | 0.7
CC1(C)SC2C(N)C(=O)N2C1C(=O)O (centres undefined) [6-Aminopenicillanic acid] | 0.04
COc1ccc2c(c1)[C@]13CCCC[C@@H]1[C@H](C2)N(C)CC3 [Dextromethorphan hydrobromide hydrate] | 0.38
Oc1cccc2cccnc12 [8-Hydroxyquinoline] | 0.32
